Data on 14 compounds can be found in the supplement of paper PMC9177965.

Structures are written as SMILES.

The test system of this experiment is HT29 sg-Ctrl (RNF43 wildtype). In words: cell viability activity relative to DMSO (negative = inhibition); higher = more viable cells (less growth inhibition). Conditions: 5 µM; 96 h. The procedure:
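Broad Repurposing Library primary screen at a single dose of 5 uM. HT29 sg-Ctrl and HT29 RNF43 G659fs CRISPR-edited isogenic cells were seeded at 2500 cells/well in 384-well plates in duplicate and treated for 96 h. Viability was read by CellTiter-Glo and reported as % activity relative to DMSO, with MG132 as the positive control (negative = growth inhibition).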
As to `O=C1/C(=C/c2ccccc2)C[C@@]2(O)C3Cc4ccc(O)c5c4[C@@]2(CCN3CC2CC2)[C@H]1O5`, the cell viability activity is -66%. As for `O=[N+]([O-])C=Cc1ccc2c(c1)OCO2`, the figure is -21%; as for `CO[C@H]1C[C@H](O[C@H]2CC[C@@]3(C)[C@H](CC[C@@H]4[C@@H]3CC[C@]3(C)[C@@H](C5=CC(=O)OC5)[C@@H](OC(C)=O)C[C@]43O)C2)O[C@@H](C)[C@@H]1O`, -90.4%. As for `COc1cccc2c1C(=O)c1c(O)c3c(c(O)c1C2=O)C[C@@](O)(C(=O)CO)C[C@@H]3O[C@H]1C[C@H](N2CCO[C@H](OC)C2)[C@H](O)[C@H](C)O1`, the figure is -95.3%; as for `Oc1cc(Cl)ccc1Oc1ccc(Cl)cc1Cl`, -92.8%; as for `CN(C)C(=S)SSC(=S)N(C)C`, -69%.

Consider `Clc1cccc(SC2CCNCC2)n1`, for which the cell viability activity is -64.7%. As for `C/C1=C/C[C@@H](/C(C)=C/c2csc(C)n2)OC(=O)C[C@H](O)C(C)(C)C(=O)[C@H](C)[C@@H](O)[C@@H](C)CCC1`, the figure is -42.3%; as for `NC(=O)c1cn([C@@H]2O[C@H](CO)[C@@H](O)[C@H]2O)c2ncnc(N)c12`, -93%; as for `c1ccc2c(c1)[I+]c1ccccc1-2`, -52.1%. The same measure for `CC[C@@H](C(=O)[C@@H](C)[C@@H](O)[C@H](C)[C@@H]1O[C@@H]([C@@H](CC)C(=O)O)CC[C@@H]1C)[C@H]1O[C@]2(C=C[C@@H](O)[C@]3(CC[C@@](C)([C@H]4CC[C@](O)(CC)[C@H](C)O4)O3)O2)[C@H](C)C[C@@H]1C`: -71.9%. As for `CN1CCN(c2cccc3[nH]c(=O)oc23)CC1`, the cell viability activity is -54.8%. As for `CC[C@@]1(O)C(=O)OCc2c1cc1n(c2=O)Cc2cc3ccccc3nc2-1`, the cell viability activity is -91.5%. The same measure for `O=Cc1cn(Cc2ccc(Cl)cc2)c2ccccc12`: -88.6%.
